In ChEMBL document CHEMBL3988442, “University of Dundee, Small-Polar-MMV Screening Library” (2021):
Among all 69,000 compounds or so, about 1,000 (1.4%) showed an effect of 50% or more. Shown is part of a subset that was picked to be rich in strong results.

Test system: Leishmania donovani
Assay: Leishmania intramacrophage assay
Format: functional, organism-based
Set-up: scale not given: in the data most compounds retested in dose-response had high values

SMILES	Percent Effect (30 µM, 30.03 µM) [%]	Percent Effect (30.3 µM, […]) [%]
CCCOc1ccc(Cl)cc1CNc1ncnc2oc(C)nc12	–	22.92
Cc1nn(C)c(C)c1-c1cnc(C2CCCN(S(C)(=O)=O)C2)cn1 (stereo not given)	–	19.29
COc1ncccc1C(=O)N1CCC(c2nc3c(C)cccc3[nH]2)CC1	–	-25.37
O=C(O)C1CN(c2cncc(Cc3ccccc3F)n2)C1	–	17.92
NC(=O)C1CCCN(S(=O)(=O)c2cnn(-c3ccccc3)c2)C1 (stereo not given)	–	13.13
CNC(=O)N1C[C@H]2N(c3ncccn3)CCC[C@@]2(C(=O)NCC2CC2)C1	–	18.69
CCOC(=O)c1ccccc1NC(=O)CN(C)Cc1ccccc1Cl.O=C(O)C(=O)O	–	23.74
Cc1nc(CN2CCc3ncnc(-c4ccncc4)c3CC2)cs1.O=C(O)C(F)(F)F.O=C(O)C(F)(F)F	–	3.502
c1nc2c(c(NC3COC4(CCCC4)C3)n1)CCNCC2 (stereo not given)	–	-7.058
Cc1ccc(C(=O)N2Cc3c(CN(C)C)nn(C)c3C2)cc1C.O=C(O)C(F)(F)F	–	35.58
CS(=O)(=O)CCNC(=O)N1CC2(CCCC2)c2ccccc21	–	0.5956
COCCN(CC1CC1)c1nc(CCN)nc2ccccc12	–	14.22
O=c1[nH]nc(CNCc2ccc(OC34CCCN(CC3)C4)cc2)[nH]1 (stereo not given)	–	39.69
CC(CN1CCCC1=O)NC(=O)Nc1cccnc1-n1cccn1 (stereo not given)	–	-2.319
CC(C)Cc1cc(C(=O)NCCn2nc3ccccn3c2=O)[nH]n1	–	7.621
CCc1cnc2c(c1Nc1cccc(OC)c1)c(=O)n(C)c(=O)n2C	–	19.41
CCS(=O)(=O)N1CCOC2(CCCN(c3ccc(C)nn3)C2)C1.O=C(O)C(F)(F)F (stereo not given)	11.03	–
Cn1cc(CN2CC[C@@H]3[C@@H](CCC(=O)N3CC3CCNCC3)C2)cn1	–	16.61
Cc1c(C)n(Cc2ccncc2)c2nc3c(c(N)c12)CCCCCC3	–	6.52
Cn1ccnc1CN1CCC(F)(F)C2(CCN(c3cccnc3)C2)C1.O=C(O)C(F)(F)F.O=C(O)C(F)(F)F (stereo not given)	–	69.63
O=C(c1ccc2c(c1)OCO2)N1CCC[C@]2(C[C@H](OCC3CC3)CO2)C1	23.48	–
COCCNc1nc2c(c(NCC3CCOC3)n1)CCNCC2 (stereo not given)	–	32.27

SMILES	Percent Effect (30 µM, 30.03 µM) [%]	Percent Effect (30.3 µM, […]) [%]
CNc1nc(C(=O)N2C[C@H]3CC[C@@H]2CN(C2CCOCC2)C3)cs1	–	4.94
OC(CNc1nc(C2CCCC2)nc2c1CCNCC2)C(F)(F)F (stereo not given)	–	100.7
Cc1cccc(-n2cc(CNc3ncnc4c3CCNCC4)cn2)c1	–	61.6
COc1ccc2c(c1)OCC(CNc1cc(N)nc(SC)n1)C2 (stereo not given)	–	52.24
CNC(=O)CN1CCC(OCc2ccc(Cl)c(Cl)c2)CC1	–	23.39
CCOCCC(=O)N(C)CC1Cc2ccccc2CN1C (stereo not given)	–	29.01
COc1cccc(Nc2nc(C3CCCNC3)c3ccccn23)c1.Cl (stereo not given)	–	2.866
O=C(Cc1nc(-c2ccncc2)n[nH]1)NCCCN1CCOCC1	–	58.11
COc1ccc(C)cc1NC(=O)Nc1cnc(N2CCN(C)CC2)nc1	50.02	–
CN(C)c1ccc(CC(=O)N[C@@H]2CCNC[C@H]2O)cc1	-29.81	–
Cc1ccc(C(=O)N2CCC3(CCC(=O)N(CC(N)=O)C3)CC2)cc1	–	-8.473
CCN1CCN(S(=O)(=O)c2cc(Cl)c(Cl)cc2C)CC1	23.98	–
O=C(COCCOc1ccccc1)NC1CCN(c2ncccn2)CC1	–	21.86
CCS(=O)(=O)CCNC1CCN(c2nc3ccc(Cl)cc3s2)CC1	–	66.16
CC(C)CSCCN1CCCN(S(C)(=O)=O)CC1	–	6.004
Nc1nc(CCCNC(=O)c2ccc(C3CCCNC3)cc2)cs1 (stereo not given)	–	19.48
c1cc2nc(C3CCNCC3)nn2cc1NC1CCC1	–	33.34
Cc1csc(N2CCN(Cc3cscn3)CC2C)n1 (stereo not given)	–	-18.36
Cc1cnc(C)c(N2CCCC(CO)(Cc3ccccc3C)C2)n1 (stereo not given)	–	58.45
CCN1CCCC(O)(CNCc2ccncc2)C1 (stereo not given)	–	-12.57
CC(C)SCC(=O)NCc1cc2n(n1)CCCN(C1CCCCC1)C2	–	64.6
FC1(F)CCN(Cc2cccnc2)CC12CCN(c1ccccc1)C2.O=C(O)C(F)(F)F.O=C(O)C(F)(F)F.O=C(O)C(F)(F)F (stereo not given)	–	99.13

SMILES	Percent Effect (30 µM, 30.03 µM) [%]	Percent Effect (30.3 µM, […]) [%]
CCS(=O)(=O)N1CCOC2(CCCN(c3cnccn3)C2)C1.O=C(O)C(F)(F)F (stereo not given)	–	26.09
CN(CCn1cncc1-c1cnc(N2CCOCC2)nc1)C1CCCC1	–	22.37
COc1ncccc1C(=O)N1CCC2(CC1)CC(OC)CO2.O=C(O)C(F)(F)F (stereo not given)	–	56.73
Cc1cc(=O)[nH]c(-n2nc(C)c(CCC(=O)Nc3nc(C)cs3)c2C)n1	–	59.04
COc1ccnc(N2CCN(C(=O)c3csc(C4CC4)n3)CC2)n1	15.31	–
Cc1cccc(CN2CCc3ncnc(N4CCCC4)c3CC2)n1.O=C(O)C(F)(F)F	–	43.68
CCOCCNc1nc(-c2ccncc2)nc2c1CCNCC2	–	-3.835
Cc1noc([C@@H]2C[C@H]3CN(C(=O)C4CCN(C)CC4)C[C@H]3O2)n1.O=C(O)C(F)(F)F	–	33.07
CCCOC(C)C(=O)NCc1cc2n(n1)CCCN(C1CCCCC1)C2 (stereo not given)	–	20.03
Cc1cc(N2CCN(C(=O)[C@@H]3C[C@@H]4C=C[C@H]3C4)CC2)nc2ccccc12	–	19.09
Cc1csc(CN2CCC[C@]3(C[C@@H](OCC4CC4)CO3)C2)n1.O=C(O)C(F)(F)F	–	2.266
Cc1cccc(=O)n1CCCNc1ncnc2c1CCNCC2	–	9.317
Clc1ccc2nc(N3CCC(NCCCC4CCOC4)CC3)sc2c1 (stereo not given)	–	61.31
COc1ccccc1N1CCN(C(=O)CSCC2CC2)C(C)C1 (stereo not given)	–	-23.1
CCc1nc2c(NCC3COc4ccccc4C3)ncnc2o1 (stereo not given)	–	35.57
C/N=C1\c2cc3cc(OC)ccc3n2CCN1Cc1ccccc1.O=C(O)C(F)(F)F	–	57.81
O=C(NC1CCOCC1)c1cccc(C2CCCNC2)c1 (stereo not given)	–	-13.02
O=C(O)C(F)(F)F.O=S(=O)(c1ccccc1)N1CCC2(CCCN2Cc2cccc(Cl)c2)C1 (stereo not given)	–	27.63
Cc1nc(N2C[C@@H](CN3CCCN(C)CC3)[C@@H](CO)C2)c2ccsc2n1	–	-13.66
CC(C)Oc1ncccc1CNC(=O)NC(C)c1cccs1 (stereo not given)	–	19.58
NCc1ccccc1Sc1ccc(O)cc1.O=C(O)/C=C\C(=O)O	–	18.14
